Reference: the emibetuzumab library of Makowski et al. (2022)
The list shows a part of the results. The hit rate among all sequences tested is not known here.

B1: VH:VL chains; a variant is named by its letters at X, in order (parent)
chain 1: QVQLVQSGAEVKKPGASVKVSCKASGYTFTDYXMHWVRQAPGQGLEWMGXVNPNXXXTTYNQKFEGRVTMTTDTSTSTAYMELRSLRSDDTAVYYCARXNXLDXWGQGTTVTVSS
chain 2: DIQMTQSPSSLSASVGDRVTITCSVSSSVSSIYLHWYQQKPGKAPKLLIYSTSNLASGVPSRFSGSGSGTDFTLTISSLQPEDFATYYCQVYSGYPLTFGGGTKVEIK

Variants of: B1
Test: yeast display scFab, FACS + sequencing
Details: with MET
Outline: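 Antigen binding was called positive for sequences present in both antigen-positive samples and negative for those present only in the input. These calls came from deep sequencing, in two replicates, of round-3 sorted and input populations from a heavy-chain CDR mutant scFab yeast surface library. The library was first enriched twice magnetically on HGFR-Fc-coated Protein A beads and then by FACS, gating the top 50% antigen-positive cells after 3 h labelling at room temperature with 1 nM HGFR-Fc plus anti-Myc in PBSB with 1% milk.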

| Variant | antigen binding call |
| --- | --- |
| YRARGDGV | binds |
| YRAETDGV | no binding |
| YRARGAWV | binds |
| YRARSAWV | binds |
| YAAGGDGV | no binding |
| YRARGAGV | binds |
| SEEGTAGD | no binding |
| YAKGDYSV | no binding |
| SETTDSLD | no binding |
| AGGRGDVD | no binding |
| AAEGDAAD | no binding |
| ARGRGAAS | binds |
| ARGRGAAD | binds |
| SGGRTYGV | no binding |
| YRGGDDSV | no binding |
| YEGGGDWV | no binding |
| YRGGGDWV | binds |
| YTGGGDGV | no binding |
| VRGGGDWV | no binding |
| YRGGGDSV | binds |
| YRGRGDSV | binds |
| YTETGDSV | no binding |
| SETKGDWA | no binding |
| VTTKSDAV | no binding |

| Variant | antigen binding call |
| --- | --- |
| DEKGGSSA | no binding |
| DTTRGAVA | no binding |
| FRAGGAWY | binds |
| FRRGGAWY | binds |
| FRKRGAWY | binds |
| DRRGDAVY | no binding |
| YRRGDAWY | binds |
| YAGGGDGA | no binding |
| FRGEAVVY | no binding |
| YRRGGAWY | binds |
| FRRGGAGY | binds |
| FRRRGAWY | binds |
| FRTKAAVY | no binding |
| FTKGSAGY | no binding |
| FRAGGAVY | binds |
| VAGGDDGA | no binding |
| FGGENDGD | no binding |
| VRTRGSSS | binds |
| VRKRGSSS | binds |
| VGGTSSSS | no binding |
| DETGNVWF | no binding |
| VTGEDDAA | no binding |
| DAGGADVA | no binding |
| YRAGDAAD | binds |

| Variant | antigen binding call |
| --- | --- |
| YRAGSAAD | binds |
| YREGDAAD | no binding |
| YAARAALD | no binding |
| YRARSALD | binds |
| YRARSAAD | binds |
| DAGGGYSV | no binding |
| DKEGGSSA | no binding |
| DKTGNDVV | no binding |
| AATRNVGV | no binding |
| YAARAAVD | no binding |
| YRARSAVD | binds |
| VGGTSDGV | no binding |
| YKGRDASD | no binding |
| YKGRDALD | binds |
| YKGRDDVA | no binding |
| DKGRSAGD | no binding |
| YKGRDAWD | binds |
| YKGRDAGD | binds |
| SGKKAVWV | no binding |
| VEAGDDVY | no binding |
| VTGANDWV | no binding |
| SKGRSDVV | no binding |
| VTGEDAGA | no binding |
| DTERGSLV | no binding |

| Variant | antigen binding call |
| --- | --- |
| YRERGAAV | binds |
| FRERGSAV | binds |
| VRERGDLV | no binding |
| VRERGVGV | no binding |
| YRERGSAV | binds |
| VRERGSAV | binds |
| VTGEADAS | no binding |
| DATGGDVA | no binding |
| DAGGAAAV | no binding |
| VEEEGDGA | no binding |
| VKEKGAWY | no binding |
| YRGKGAWY | binds |
| YKGKGAWY | binds |
| FKGKGAWY | binds |
| YRGKDAWY | binds |
| AKGGAAVY | no binding |
| AETKGALD | no binding |
| SKAGDAWY | no binding |
| YAGKTAWS | no binding |
| YRGKDAAY | binds |
| SKGKGAWY | binds |
| YRGKGAGY | binds |
| YRGKDAWS | binds |
| SEARSDAV | no binding |

| Variant | antigen binding call |
| --- | --- |
| YRKKGALY | binds |
| DRAGDDLY | no binding |
| YRRRGSLY | binds |
| FRRRGSLY | binds |
| FRAGGSLY | binds |
| VAGTGDWV | no binding |
| DKREADGA | no binding |
| VEERDAGD | no binding |
| VTEGDAGA | no binding |
| SKTRAFVA | no binding |
| YRRRGALY | binds |
| SREAAAVY | no binding |
| SRGGGVGY | no binding |
| SRAGGSLY | binds |
| DAERDSGV | no binding |
| YRARDDVF | no binding |
| VRTEDDWF | no binding |
| YRARGAGF | binds |
| YRARSDVF | binds |
| VRARGAWF | binds |
| YRARGAWF | binds |
| VRGGDDWF | no binding |
| YRTGDDVF | no binding |
| SEGADAVA chain 1 G106S | no binding |

| Variant | antigen binding call |
| --- | --- |
| VETGNDGA | no binding |
| YRARSAGF chain 1 G108D | no binding |
| VGTKGAGF | no binding |
| VRAGDDVF | no binding |
| YRARSAGF | binds |
| VRARGAGF | binds |
| DEKKADWA | no binding |
| SEEGTDGV | no binding |
| YKGRGYWY | binds |
| YRGRGYWY | binds |
| YRGRGSWY | binds |
| YKTESYWY | no binding |
| YKGRGYSY | no binding |
| YTEETDGF | no binding |
| SEARSYAV | no binding |
| SKGTDDWV | no binding |
| SAEEDDVY | no binding |
| VTGEDDGS | no binding |
| YRGGSAGF | binds |
| YRGADFGF | no binding |
| YRGGTFGF | no binding |
| YRGASSGF | binds |
| YRGKGAGF | binds |
| YRTGTAGF | binds |

| Variant | antigen binding call |
| --- | --- |
| DEAKAAVD | no binding |
| SETGGDWV | no binding |
| STGKGSGV | no binding |
| YRGESSGF | binds |
| VRGKGDWV | no binding |
| SREAASGV | no binding |
| VRGKGSGF | binds |
| VRGKGSGV | binds |
| SRGKGSGV | binds |
| VTGKGDGV | no binding |
| ARGKGSGD | no binding |
| VTGTGSGF | no binding |
| VTGTGSLV | no binding |
| DEGGTDAA | no binding |
| AAEKDDLA | no binding |
| YRGKGAVF | binds |
| YRKRSVVF chain 1 S115F | no binding |
| FRGKGSGF | binds |
| YTGTGAVF | no binding |
| YRAKSAVF | binds |
| YRGKSSGF | binds |
| DRAGDDVF | no binding |
| YRGKGSGS | binds |
| YRGKGSGF | binds |

| Variant | antigen binding call |
| --- | --- |
| YRGKGDGS | no binding |
| DARGGDGS | no binding |
| DRTGDDVA | no binding |
| FRTGDDGA | binds |
| DRAGDDAV | no binding |
| FATGSDGA | no binding |
| FRTGDDAV | binds |
| FRTGDDAA | binds |
| FRETDFGA | no binding |
| ARAGDDAV | no binding |
| FRTGDAGA | binds |
| DRAGDDGA | no binding |
| DRGGDDAA | no binding |
| DREEGDWV | no binding |
| STAEDFVV | no binding |
| VRRGSFGA | no binding |
| YAGKGFGA | no binding |
| YRKRTFGA | no binding |
| YARTGFGA | binds |
| YAGRGFGA | no binding |
| YRRGSFGA | binds |
| YGAGDFGA | no binding |
| YRRGGFGA | binds |
| SEARSALD | no binding |

| Variant | antigen binding call |
| --- | --- |
| VKAGGDSD | no binding |
| YKAKGALD | binds |
| SKKEDSAD | no binding |
| SKAGGSAD | binds |
| YKAGGALD | binds |
| SKAGGALD | binds |
| SKAGGDVD | no binding |
| VATGDDVY | no binding |
| VRAGAFSV | no binding |
| DTGTGDVF | no binding |
| VEEEGDVY | no binding |
| AKTRDDVA | no binding |
| DRGGDAVV | no binding |
| YRTRSAGV | binds |
| YGTRSYGV | no binding |
| YRTRSAVV | binds |
| YRTRGAGV | binds |
| YRTGAAGV | binds |
| YTTRGDGV | no binding |
| DTGTGSGA | no binding |
